Consider 15 compounds from PubChem BioAssay (NCI).

SMILES strings stand for the structures. The panel holds about 83,000 compounds, 20% with a hit somewhere; the sample as a whole holds those more often.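 Cells were grown in 96-well plates and exposed to the test compound at a single concentration for 48 hours; results are reported as percent growth, with values below 10 considered active.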 A number with no mark means an inactive call. Active and inactive are the calls of the source.

What all share (assay): NCI-60 one-dose screen, 48 h (100 = growth as untreated, 0 = no growth, -100 = all killed)
Holding throughout (conditions): 10 µM unless noted

Assay [1] deals with NCI-H23 lung.
In assay [2] the test system is NCI-H226 lung.
Assay [3] concerns NCI-H322M lung.
For assay [4], the system named is NCI-H460 lung.
Assay [5] concerns HOP-92 NSCLC.
Assay [6] deals with NCI-H522 lung.
For assay [7], the system named is A549/ATCC NSCLC.
Assay [8] deals with 786-0 renal.
For assay [9], the system named is COLO 205 colon.
Assay [10] has as its system HOP-62 NSCLC.

For the compound `NC(=O)c1c(NC(=O)c2ccc(OCC3CCCO3)cc2)sc2c1CCCC2` (configuration not stated), the growth in assay [1] is 100%; in [2], 83.8%; in assay [3] it was 99.8%; in assay [4], 106%; in assay [5] it was 66.9%; in assay [6], 87.3%. In addition, the growth in assay [7] was 35.5%; in assay [8], 95.5%; in assay [9], 111%.
As to `CCSc1nnc(NC(=O)Cc2ccc(Cl)cc2)s1`, the growth in assay [1] was 99.1%; in assay [2], 104%; in [3], 112%; in assay [4], 123%; in assay [5], 89.4%; in assay [6], 107%. The growth in assay [7] is 106%; in assay [8] it was 100%; in [9], 108%.
`COC1=CC(c2ccc[nH]2)=N/C1=C\c1[nH]c(C)c(C(=O)CCCCC(=O)Oc2ccc3c(c2)CCC2C3CC[C@]3(C)[C@@H](O)CC[C@@H]23)c1C` (some centres not stated): the growth is 73.3% in assay [1]; 61.5% in [2]; 62.9% in [3]; 29.6% in [4]; 30.4% in [5]; 12.9% in assay [6]. The values for the growth in assay [7], in assay [8] and in assay [9] were 52.6%, 66.1% and 94.6%, respectively.
Regarding `O=C(CC(O)c1ccncc1)c1ccccc1` (configuration not stated), the growth is -18.6% (active) in assay [1]; 9.03% (active) in assay [2]; -8.53% (active) in assay [3]; 102% in assay [4]; 10.2% in assay [5]; -36.6% (active) in assay [6]. Besides, the growth in [8] was 9.96% (active); in [9], -54.7% (active).
As for `Cc1ccc2c(c1)C(C)Cc1c(ncnc1-n1cnc3ccccc31)N2C` (configuration not stated), the growth in assay [1] was 28.9%; in [2], 72.4%; in [3], 43%; in [4], 4.64% (active); in assay [5] it was 62.6%; in assay [6], -15.3% (active). Also, the growth in [7] was 31%; in [8], 30.9%; in assay [9] it was -11.5% (active).
As to `O=C(O)c1ccc(-n2cc(CNc3ccc(C(F)(F)F)cc3)c(-c3ccccc3)n2)cc1`, the growth was 91.6% in assay [1]; 101% in [3]; 90.5% in assay [10]; 94.3% in assay [4]; 83.8% in assay [5]; 94.3% in [6]. Also, the figures for the growth in [7], in assay [8] and in assay [9] were 72.5%, 99.1% and 107%, respectively.
Take `CCN(CC)CCCC(C)N=c1cc(Nc2cc(=NC(C)CCCN(CC)CC)c3cc(OC)ccc3o2)oc2ccc(OC)cc12` (configuration not stated): the growth is -43.3% (active) in assay [1]; -38.4% (active) in [3]; -41.6% (active) in [10]; -38.7% (active) in assay [4]; -29.9% (active) in [5]; -78.6% (active) in assay [6]. For the same compound, the results for the growth in assay [7], in [8] and in assay [9] were -48.6% (active), -7.34% (active) and -96.2% (active), respectively.
For `Nc1c(C(=O)Nc2cccc(C(F)(F)F)c2)sc2nc3c(cc12)CCCCCC3`, the growth in assay [1] is 8.82% (active); in [3], 10.6%; in assay [10], -1.22% (active); in assay [4], 4.27% (active); in assay [5] it was -14.2% (active); in assay [6], 36.2%. The results for the growth in assay [7], in assay [8] and in assay [9] were -45.2% (active), -71.7% (active) and 48.5%, respectively.
Consider `COc1cc(C(=O)CCCl)ccc1O`, for which the growth is 91.8% in assay [1]; 106% in assay [3]; 112% in assay [10]; 106% in assay [4]; 95.6% in assay [5]; -24.2% (active) in assay [6]. The growth in assay [7] was 102%; in [8], 106%; in [9] it was 109%.
With `NC(=O)NNC(=O)c1ccccc1`, the growth in assay [1] is 103%; in assay [3], 109%; in [4], 103%; in assay [5] it was 103%; in assay [6], 107%; in assay [7], 101%. Also, the results for the growth in [8] and in assay [9] were 101% and 118%, respectively.
Consider `CCCCCCCCCCC/C=C\C[C@H](O)C/C=C1/C(=O)C=C[C@@H]1C/C=C\CCCC(=O)OC`, for which the growth was -25.2% (active) in [1]; 69.8% in assay [3]; -31.4% (active) in assay [4]; -13.6% (active) in assay [5]; -41.9% (active) in [6]; 15.6% in [7]. For the same compound, the growth in assay [8] was -3.32% (active); in [9], -45.9% (active).
On to `Cc1cccc(-n2c(C)nc3ccc(NC(=O)NCCCl)cc3c2=O)c1`, for which the growth is 86.8% in assay [1]; 105% in assay [3]; 96% in [10]; 100% in assay [4]; 86% in assay [5]; 98.9% in [6]. The results for the growth in assay [7], in [8] and in assay [9] were 101%, 93.5% and 104%, respectively.
As to `COc1ccc(C2SCC(=O)N2NC(=O)c2ccc(NC(=O)c3ccccn3)cc2)cc1OC` (configuration not stated), the growth in assay [1] was 102%; in [3], 95.2%; in assay [10], 88.1%; in assay [4], 113%; in assay [5] it was 116%; in [6], 81.8%. The growth in [7] was 91.7%; in assay [8] it was 97.2%; in [9] it was 109%.
With `COc1cc(-c2n[nH]nc2-c2ccc3c(c2)OCCO3)cc(OC)c1OC`, the growth in assay [1] is 22.8%; in assay [3], 51.4%; in assay [10], 8.87% (active); in [4], 2.69% (active); in [5], 24.3%; in [6], -44.5% (active). The growth in assay [7] was 16.5%; in assay [8], 20.9%; in assay [9], -85.7% (active).
Turning to `CCCCCc1c(C)[nH]c(/C=c2\[nH]/c(=C3/C=c4ccccc4=N3)cc2OC)c1C`, the growth in assay [1] was -42.1% (active); in [3], -8.17% (active); in assay [10] it was -56.7% (active); in assay [4] it was 2.12% (active); in assay [5] it was -56.8% (active); in assay [6] it was -45.8% (active). Moreover, the growth is -21.8% (active) in [7], -68.3% (active) in [8] and -76.5% (active) in assay [9].
